Screening results from PubChem BioAssay.
USP1-UAF1 inh – Inhibitors of USP1/UAF1: Primary Screen. Potency, µM (doses to about 57.1 µM), for inactives: top-dose activity change, negative = inhibition, usual class: inhibitors. recombinant USP1/UAF1, Ub-Rhodamine cleavage fluorescence. 390,000 tested, 0.23% active; note: % is set by controls: 0 for no effect and ±100 for the full control effect; nearly all actives have a fitted effect of over 60% in size
Target sequence (O94782 whole entry, looked up): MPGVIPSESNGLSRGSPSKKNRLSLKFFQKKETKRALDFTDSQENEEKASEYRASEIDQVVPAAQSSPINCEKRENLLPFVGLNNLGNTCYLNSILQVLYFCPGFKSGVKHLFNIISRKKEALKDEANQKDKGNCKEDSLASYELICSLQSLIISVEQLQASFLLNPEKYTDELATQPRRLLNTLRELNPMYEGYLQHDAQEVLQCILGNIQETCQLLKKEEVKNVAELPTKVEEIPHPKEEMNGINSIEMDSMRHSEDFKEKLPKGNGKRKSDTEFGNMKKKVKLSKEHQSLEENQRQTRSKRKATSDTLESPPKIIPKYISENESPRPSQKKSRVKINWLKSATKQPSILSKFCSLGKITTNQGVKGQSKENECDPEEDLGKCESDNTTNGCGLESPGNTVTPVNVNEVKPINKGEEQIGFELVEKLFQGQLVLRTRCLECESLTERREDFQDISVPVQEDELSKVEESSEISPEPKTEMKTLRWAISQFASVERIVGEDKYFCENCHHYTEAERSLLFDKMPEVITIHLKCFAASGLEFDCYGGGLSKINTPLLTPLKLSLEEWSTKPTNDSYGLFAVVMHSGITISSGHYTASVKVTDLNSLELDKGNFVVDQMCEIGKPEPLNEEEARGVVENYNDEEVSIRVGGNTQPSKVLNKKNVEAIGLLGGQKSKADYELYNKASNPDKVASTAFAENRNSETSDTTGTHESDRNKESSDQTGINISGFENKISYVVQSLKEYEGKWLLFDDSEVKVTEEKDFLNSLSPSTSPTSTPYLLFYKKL
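Step one: compound is pinned into 1nM USP1/UAF1 in HEPES pH 7.8 buffer with TCEP. Step two: 15 min room-temperature incubation. Step three: Ub-Rho (150nM final) starts cleavage, tracked by fluorescence over six one-minute reads.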
TSG101-PTAP inh – qHTS Assay for Iinhibitors of HIV-1 Budding by Blocking the Interaction of PTAP/TSG101; Fluorescence polarization, FITC-PTAP peptide / Tsg101 binding; Potency, µM (doses to about 115 µM), inactives show top-dose activity change, negative = inhibition, actives largely listed as inhibitors; 340,000 tested, under 10 active; AID 493005, 2010; active = well fitted inhibition curve with a large enough effect in the main read-out, with a control signal flat, not every such curve was filed as active; inconclusive = small, poorly fitted or top-dose-only effect, or effect the other way, or a change in a side signal; inactive = no such curve, though single readings can be large or run the other way; note: % of control where 0% means no effect
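FP read-out: FITC-PTAP peptide, 50 nM final, binding Tsg101 binding domain, 10 uM final; 20 min, r.t.; 10 mM HEPES pH 7.5, 0.15 M NaCl, 0.01% Tween 20, 3 mM EDTA, 0.1 mM TCEP.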
GCN5L2 inh – qHTS Assay for Inhibitors of GCN5L2; 390,000 tested, 0.21% active; GCN5L2 HAT assay, ThioGlo1 CoA-SH fluorescence; AID 504327, 2011; Potency, µM (doses to about 58.9 µM), inactives show top-dose activity change, negative = inhibition, usual class: inhibitors; note: % is set by controls: 0 for no effect and ±100 for the full control effect
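Compounds, pin-transferred from DMSO stocks, meet 20nM GCN5L2 for 15 min before the reaction begins with H3(1-25) peptide (75uM) and acetyl-CoA (70uM). Thiol-reactive ThioGlo1 reports CoA release over 20 min at room temperature.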
VDR inhibitor – Inhibitors of the vitamin D receptor (VDR): qHTS; Vitamin D3 receptor (Homo sapiens), P11473; Potency, µM, for inactives: max response, negative = inhibition, hits mostly inhibitors; 400,000 tested, 0.93% active; VDR-SRC2-3 peptide fluorescence polarization, 2 h; note: % is set by controls: 0 for no effect and ±100 for the full control effect
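Fluorescence polarization assay measuring small-molecule disruption of VDR binding to the coregulator peptide SRC2-3. Compounds were pin-transferred (23 nl) into the reagent mix and incubated 2 h at room temperature before reading.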
PLK1 PBD block – qHTS for Inhibitors of PLK1-PDB (polo-like kinase 1 - polo-box domain): Primary Screen | Plk1 PBD binding of FITC phosphopeptide, fluorescence polarization | Potency, µM, without a hit: max response, negative = inhibition, most hits filed as inhibitors | 360,000 tested, 2.8% active | AID 720504, 2013; note: series mostly up to about 57 µM; % is set by controls: 0 for no effect and ±100 for the full control effect; nearly all actives have a fitted effect of over 65% in size
VDR inh confirm – qHTS for Inhibitors of the vitamin D receptor (VDR): Hit Validation in Primary Screen | shares compounds with VDR inhibitor | VDR-coactivator inhibition assay, qHTS confirmation | Potency, µM, hits mostly inhibitors | 840 tested, 89% active | AID 602199, 2012
VDR FP – qHTS for Inhibitors of the vitamin D receptor (VDR): Hit Validation using a Fluorescein Assay | VDR-coactivator binding, fluorescein fluorescence polarization | AID 602200, 2012 | 840 tested, 48% active | shares compounds with VDR inhibitor | Potency, µM (top dose mostly 57.1 µM), for the others: at the top dose activity change, negative = inhibition, most hits filed as inhibitors
VDR bla reporter – qHTS for Inhibitors of the vitamin D receptor (VDR): Hit Validation using a Beta-Lactamase Assay. shares compounds with VDR inhibitor. VDR beta-lactamase reporter cells, FRET ratio; cells co-treated with VDR agonist LG190178. Potency, µM (top dose mostly 46.1 µM), inactives show at the highest dose activity change, negative = inhibition, most hits filed as inhibitors. 840 tested, 23% active. AID 602202, 2012; note: % is set by controls: 0 for no effect and ±100 for the full control effect
VDR cytotox – qHTS for Inhibitors of the vitamin D receptor (VDR): Hit Validation using a Cytotoxicity Assay; 840 tested, 18% active; shares compounds with VDR inhibitor; AID 602204, 2012; cytotoxicity counter-screen, cell viability, qHTS; Potency, µM (doses to about 48.3 µM), for inactives: top-dose activity change, negative = cytotoxicity, most hits filed as cytotoxic;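 note: plate controls were DMSO for no effect and high-concentration cycloheximide for full effect; nearly all actives have a fitted effect of over 75% in size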
Starred values were filed as active, the others as inactive; ? = inconclusive; . = no result shown. Sampled rows, rich in hits. Any-hit rate of the full collection: about 3%. Unless noted, calls come from the whole dose curve; as a rule, active = well fitted curve in the direction sought with a large enough effect; inconclusive = small, poorly fitted or top-dose-only effect, or another doubt; inactive = no such curve, though single readings can be large; an effect the other way counts as inactive or inconclusive. Potency is the fitted concentration of half-maximal effect.

SMILES	USP1-UAF1 inh	TSG101-PTAP inh	GCN5L2 inh	VDR inhibitor	PLK1 PBD block	VDR inh confirm	VDR FP	VDR bla reporter	VDR cytotox
COC(=O)c1ccc(OC)c(Cn2c(=O)n(-c3ccc(C)cc3)c(=O)c3c2cnn3C)c1	0.6%	.	-12.5%	-7.2%	.	.	.	.	.
CCOC(=O)/C(=C\c1ccc(Cl)cc1)c1nc2sc(C)c(C)c2c(=O)[nH]1	-20.8%	-0.5%	-7.3%	25.1µM*	7.52µM*	5.32*	?	?	14.6µM*
COc1ccc(-c2noc(N(c3cccc(Cl)c3)c3nc(-c4ccc(OC)c(OC)c4)no3)n2)cc1OC	?	.	2.6%	-19.3%	.	.	.	.	.
CC(=O)N(C1=C(Cl)C(=O)c2ccccc2C1=O)C1CCCCC1	?	2.3%	31.6µM*	14.1µM*	3.77µM*	11.9*	14.1µM*	5.8µM*	?
O=C(/C=C/c1c(Cl)cccc1Cl)NCCc1ccccc1	-22.0%	-1.0%	?	-10.0%	-0.7%	.	.	.	.
O=C(NCc1cccnc1)/C(=C\c1ccc(-c2ccc(Cl)c(Cl)c2)o1)S(=O)(=O)c1ccccc1	-11.8%	-3.8%	-11.0%	39.8µM*	-28.5%	15*	?	11.6µM*	14.6µM*
O=C(Cn1c(NCCO)nc2ccccc21)N1CCN(Cc2ccccc2)CC1	?	-1.4%	-14.4%	-2.4%	3.8%	.	.	.	.
COc1ccc(-c2n[nH]c(=S)n2-c2ccc(Br)cc2)cc1OC	-19.9%	-0.2%	-10.6%	0.7%	-6.5%	.	.	.	.
NS(=O)(=O)c1cccc(NC(=O)CCC(=O)c2cccs2)c1	-23.6%	-2.7%	-17.2%	172.2%	-7.3%	.	.	.	.
O=C(O)COc1ccc(/C=C/C(=O)c2ccc(C3CCCCC3)cc2)cc1	?	-12.5%	?	?	23.8µM*	7.08*	12.6µM*	?	-8.3%
Cc1ccc(SC2=NS(=O)(=O)c3ccccc32)c(C)c1	.	.	.	35.5µM*	.	7.08*	8.91µM*	?	21.2µM*
COc1ccc(OCCC(=O)OCC(=O)NCCc2ccccc2)cc1	-6.3%	0.5%	3.7%	7.7%	-7.6%	.	.	.	.
CCOC(=O)c1c(NC(=O)CSc2nnnn2-c2ccc(OC)cc2)sc(C)c1C	-18.0%	0.9%	?	17.8µM*	2.12µM*	?	?	7.5%	23.5%
Cc1ccc(CSc2nnc3[nH]c(=O)cc(C)n23)cc1	-8.5%	.	-9.5%	11.7%	.	.	.	.	.
CC(C)Sc1cc(Cl)nc(NC(=O)Nc2ccccc2)n1	-9.5%	-0.5%	30.1%	-10.5%	-11.7%	.	.	.	.
Cc1cccc(NC(=O)CSc2nc(-c3ccccc3)cc(=O)[nH]2)c1C	11.4%	.	1.4%	-4.4%	.	.	.	.	.
